Test results from PubChem BioAssay AID1494156 (National Center for Advancing Translational Sciences (NCATS), 2020).
Results filed as inconclusive are left out. Active and inactive are the calls of the source. Calls come from the whole dose curve.

Assay: VSV-G qHTS counterscreen for inhibitors of MERS-S pseudo-typed particle cell entry
Details: VSV-G pseudotyped particle cell entry, luciferase counterscreen; series mostly up to 57.1 µM

Which Potency does the source give for `COc1cc([C@@H]2c3cc4c(cc3C(O[C@@H]3O[C@@H]5CO[C@@H](c6cccs6)OC5[C@H](O)[C@H]3O)C3COC(=O)[C@@H]32)OCO4)cc(OC)c1O` (stereo not given in full) here?
Its Potency is 0.192 µM (active).

Which Potency does the source give for `Oc1c(Cl)cc(Cl)c(Cl)c1Cc1c(O)c(Cl)cc(Cl)c1Cl` here?
Its Potency is 1.08 µM (active).

Which Potency does the source give for `COc1cccc2c1C(=O)c1c(O)c3c(c(O)c1C2=O)C[C@@](O)(C(=O)CO)C[C@@H]3O[C@H]1C[C@H](N)[C@@H](O)[C@H](C)O1` here?
Its Potency is 2.41 µM (active).

Which Potency does the source give for `CCCCCCCCCCCC[n+]1ccc2ccccc2c1` here?
Its Potency is 1.52 µM (active).

For `CC(=O)Oc1ccccc1C(=O)Nc1ncc([N+](=O)[O-])s1`, which Potency is on record?
The Potency was 10.8 µM (active).

For `CCCCCCCCCCCCCC[n+]1ccc(C)cc1`, which Potency is on record?
Its Potency is 1.71 µM (active).

For `CCOc1cc2ncc(C#N)c(Nc3ccc(OCc4ccccn4)c(Cl)c3)c2cc1NC(=O)/C=C/CN(C)C`, which activity, negative = inhibition is on record?
The activity, negative = inhibition was -3.61% [at 11.2 µM] (inactive).

With `COc1ccc2cc1Oc1ccc(cc1)C[C@H]1c3c(cc4c(c3Oc3cc5c(cc3OC)CCN(C)[C@@H]5C2)OCO4)CCN1C` as the molecule, how does the Potency read?
Its Potency is 21.5 µM (active).

Which Potency does the source give for `O=C1CCc2ccc(OCCCCN3CCN(c4cccc(Cl)c4Cl)CC3)cc2N1` here?
The Potency was 13.6 µM (active).

With `CCCCc1oc2ccccc2c1C(=O)c1cc(I)c(OCCN(CC)CC)c(I)c1` as the molecule, how does the Potency read?
The Potency was 24.1 µM (active).

Which Potency does the source give for `CNC(=O)c1cc(Oc2ccc(NC(=O)Nc3ccc(Cl)c(C(F)(F)F)c3)c(F)c2)ccn1` here?
Its Potency is 15.2 µM (active).

With `C[C@]12CC[C@H](O)C[C@H]1CCC1C2CC[C@]2(C)[C@@H](c3ccc(=O)oc3)C[C@H]3O[C@]132` (stereo not given in full) as the molecule, how does the Potency read?
Its Potency is 4.82 µM (active).

For `O=C(Nc1ccc([N+](=O)[O-])cc1Cl)c1cc(Cl)ccc1O`, which Potency is on record?
The Potency was 0.607 µM (active).

For `O=C1c2c(O)ccc(O)c2C(=O)c2c(NCCNCCO)ccc(NCCNCCO)c21`, which Potency is on record?
Its Potency is 0.541 µM (active).

For `Cc1nn(C)c2c1C(c1ccccc1F)=NCC(=O)N2C`, which Potency is on record?
The Potency was 6.07 µM (active).

With `CC[C@@]1(O)C(=O)OCc2c1cc1n(c2=O)Cc2cc3c(CN(C)C)c(O)ccc3nc2-1` as the molecule, how does the Potency read?
The Potency was 0.0857 µM (active).

With `CCCCCCOC(=O)NC(=N)c1ccc(NCc2nc3cc(C(=O)N(CCC(=O)OCC)c4ccccn4)ccc3n2C)cc1` as the molecule, how does the Potency read?
Its Potency is 27.1 µM (active).

With `Cc1nnc2n1-c1sc(CCc3ccc(CC(C)C)cc3)cc1C(c1ccccc1Cl)=NC2C` (stereo not given) as the molecule, how does the Potency read?
Its Potency is 24.1 µM (active).

Which Potency does the source give for `Cc1oncc1C(=O)Nc1ccc(C(F)(F)F)cc1` here?
Its Potency is “inactive”.

Which Potency does the source give for `C=C1c2c(Cl)ccc(O)c2C(O)=C2C(=O)[C@@]3(O)C(O)=C(C(N)=O)C(=O)[C@@H](N(C)C)[C@@H]3[C@@H](O)[C@H]12` here?
The Potency was 19.2 µM (active).

With `O=c1c(C2CC(c3ccc(-c4ccc(Br)cc4)cc3)Cc3ccccc32)c(O)sc2ccccc12` (stereo not given) as the molecule, how does the Potency read?
The Potency was 6.07 µM (active).

For `CC(C)OC(=O)[C@H](C)N[P@](=O)(CO[C@H](C)Cn1cnc2c(N)ncnc21)Oc1ccccc1`, which Potency is on record?
The Potency was 0.0271 µM (active).

With `CC[C@H](C)C(=O)O[C@H]1C[C@@H](C)C=C2C=C[C@H](C)[C@H](CC[C@@H]3C[C@@H](O)CC(=O)O3)[C@H]21` as the molecule, how does the Potency read?
Its Potency is “inactive”.

Which Potency does the source give for `CO[C@@]12[C@H](COC(N)=O)C3=C(C(=O)C(C)=C(N)C3=O)N1C[C@@H]1N[C@@H]12` here?
Its Potency is 0.857 µM (active).

With `Nc1ccn([C@@H]2O[C@H](CO)[C@@H](O)C2(F)F)c(=O)n1` as the molecule, how does the Potency read?
Its Potency is 0.136 µM (active).

With `O=C(Nc1ccc(Cl)cc1)Nc1ccc(Cl)c(C(F)(F)F)c1` as the molecule, how does the Potency read?
Its Potency is 10.8 µM (active).

For `CN(C)CC/C=C1\c2ccccc2Sc2ccc(Cl)cc21`, which Potency is on record?
The Potency was 8.57 µM (active).

With `CC(=O)[C@]1(O)Cc2c(O)c3c(c(O)c2[C@@H](O[C@H]2C[C@H](N)[C@H](O)[C@H](C)O2)C1)C(=O)c1ccccc1C3=O` as the molecule, how does the Potency read?
Its Potency is 2.15 µM (active).

Which Potency does the source give for `Nc1nc(Cl)nc2c1ncn2C1CC(O)C(CO)O1` (stereo not given) here?
The Potency was 9.61 µM (active).

With `COc1cccc2c1C(=O)c1c(O)c3c(c(O)c1C2=O)C[C@@](O)(C(C)=O)C[C@@H]3O[C@H]1C[C@H](N)[C@H](O)[C@H](C)O1` as the molecule, how does the Potency read?
Its Potency is 1.92 µM (active).

For `CCN(CC)CCNC(=O)c1c(C)[nH]c(/C=C2\C(=O)Nc3ccc(F)cc32)c1C`, which Potency is on record?
Its Potency is 7.64 µM (active).

With `CN(C)[C@@H](CCOc1cccc2ccccc12)c1ccccc1` as the molecule, how does the Potency read?
Its Potency is 21.5 µM (active).

Which Potency does the source give for `C/C=C(/C)C(=O)O[C@H]1C(C)=CC23C(=O)C(C=C(CO)[C@@H](O)[C@]12O)[C@H]1[C@@H](C[C@H]3C)C1(C)C` (stereo not given in full) here?
Its Potency is “inactive”.

Which Potency does the source give for `COc1cc2nccc(Oc3ccc(NC(=O)C4(C(=O)Nc5ccc(F)cc5)CC4)cc3)c2cc1OC` here?
Its Potency is 15.2 µM (active).

With `CC(C)C[C@H](NC(=O)[C@H](CCc1ccccc1)NC(=O)CN1CCOCC1)C(=O)N[C@@H](Cc1ccccc1)C(=O)N[C@@H](CC(C)C)C(=O)[C@@]1(C)CO1` as the molecule, how does the Potency read?
The Potency was 0.192 µM (active).

For `CC(CN(C)C)CN1c2ccccc2CCc2ccccc21` (stereo not given), which Potency is on record?
The Potency was “inactive”.

With `COc1c(OCCCN2CCOCC2)ccc2c3n(c(=NC(=O)c4cnc(N)nc4)nc12)CCN3` as the molecule, how does the activity, negative = inhibition read?
Its activity, negative = inhibition is -8.49% [at 11.2 µM] (inactive).

For `COc1cccc2c1C(=O)c1c(O)c3c(c(O)c1C2=O)C[C@@](O)(C(=O)CO)C[C@@H]3O[C@H]1C[C@H](N)[C@H](OC2CCCCO2)[C@H](C)O1` (stereo not given in full), which Potency is on record?
Its Potency is “inactive”.

With `COc1cc2c(cc1Cc1cccc(Cl)c1F)c(=O)c(C(=O)O)cn2[C@H](CO)C(C)C` as the molecule, how does the Potency read?
The Potency was 0.192 µM (active).

Which Potency does the source give for `COc1ccc2cc3[n+](cc2c1OC)CCc1cc2c(cc1-3)OCO2` here?
The Potency was 8.57 µM (active).
